# Laboratory results as given in the supplement of paper PMC10849652.
# The full data set covers some 8,800 targets. This sample favours those with a hit. About 0.5% of all pairs of compound and target were hits. A number with no mark means an inactive call.
# Tests used:
# Experiment in all cases: log2 fold change, soluble protein after heating vs DMSO (PISA); higher = thermal stabilisation; K562 lysate, 10 uM; active = over 0.2 and 3.5 SD of the protein, either way, in both replicates (recomputed)
# vemurafenib = compound: CCCS(=O)(=O)Nc1ccc(F)c(C(=O)c2c[nH]c3ncc(-c4ccc(Cl)cc4)cc23)c1F [vemurafenib]
# In short: (§1)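 Dounce homogenisation of K562 pellets in PBS pH 7.4 with 1 mM MgCl2 produced a crude extract, used at 1 mg/mL protein. Exposure to 10 μM compound lasted 30 min, and aliquots were then heated for 3 min across 48°C-58°C, pooled and brought to 0.5% NP-40 at 4°C. The supernatant after 21,000xg for 90 min was quantified by TMTpro 16plex LC-MS/MS with channel sums equalised. Duplicate values are given as log-two fold change in thermal stability relative to solvent controls.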
# [1] = compound: CCCS(=O)(=O)Nc1ccc(F)c(C(=O)c2c[nH]c3ncc(Cl)cc23)c1F
# In short: as §1
# barasertib = compound: CCN(CCCOc1ccc2c(Nc3cc(CC(=O)Nc4cccc(F)c4)[nH]n3)ncnc2c1)CCOP(=O)(O)O [barasertib]
# In short: as §1
# [2] = compound: CC[C@@H]1C(=O)N(C)c2cnc(Nc3ccc(C(=O)NC4CCN(C)CC4)cc3OC)nc2N1C1CCCC1
# In short: as §1
# volasertib = compound: CC[C@@H]1C(=O)N(C)c2cnc(Nc3ccc(C(=O)N[C@H]4CC[C@H](N5CCN(CC6CC6)CC5)CC4)cc3OC)nc2N1C(C)C [volasertib]
# In short: as §1
# [3] = compound: CCn1c(C(=O)N(C2CC2)C2CC2)cc2c3c(ncn3C)c(Nc3cc(C)n(C)n3)nc21
# In short: as §1
# [4] = compound: CCn1cc(-c2ccnc3[nH]c(-c4cccc(CN(C)C)c4)cc23)c(-c2ccc(NC(=O)N(C)C)cc2)n1
# In short: as §1
# [5] = compound: CN1CCC(CNc2ccc3ncc(-c4cccc(OC(F)(F)F)c4)n3n2)CC1
# In short: as §1
# saracatinib = compound: CN1CCN(CCOc2cc(OC3CCOCC3)c3c(Nc4c(Cl)ccc5c4OCO5)ncnc3c2)CC1 [saracatinib]
# In short: as §1
# sotrastaurin = compound: CN1CCN(c2nc(C3=C(c4c[nH]c5ccccc45)C(=O)NC3=O)c3ccccc3n2)CC1 [sotrastaurin]
# In short: as §1
# UniProt Q8N5C7, sequence (Q8N5C7 whole entry, looked up): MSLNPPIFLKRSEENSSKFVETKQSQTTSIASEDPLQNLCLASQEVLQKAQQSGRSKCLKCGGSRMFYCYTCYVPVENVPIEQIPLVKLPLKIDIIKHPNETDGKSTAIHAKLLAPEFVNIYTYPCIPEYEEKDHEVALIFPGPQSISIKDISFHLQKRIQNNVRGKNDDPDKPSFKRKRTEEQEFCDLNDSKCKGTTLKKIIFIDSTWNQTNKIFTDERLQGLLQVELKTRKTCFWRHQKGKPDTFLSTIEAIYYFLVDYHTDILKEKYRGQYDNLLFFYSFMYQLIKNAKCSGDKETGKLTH
# UniProt P41214, sequence (P41214 whole entry, looked up): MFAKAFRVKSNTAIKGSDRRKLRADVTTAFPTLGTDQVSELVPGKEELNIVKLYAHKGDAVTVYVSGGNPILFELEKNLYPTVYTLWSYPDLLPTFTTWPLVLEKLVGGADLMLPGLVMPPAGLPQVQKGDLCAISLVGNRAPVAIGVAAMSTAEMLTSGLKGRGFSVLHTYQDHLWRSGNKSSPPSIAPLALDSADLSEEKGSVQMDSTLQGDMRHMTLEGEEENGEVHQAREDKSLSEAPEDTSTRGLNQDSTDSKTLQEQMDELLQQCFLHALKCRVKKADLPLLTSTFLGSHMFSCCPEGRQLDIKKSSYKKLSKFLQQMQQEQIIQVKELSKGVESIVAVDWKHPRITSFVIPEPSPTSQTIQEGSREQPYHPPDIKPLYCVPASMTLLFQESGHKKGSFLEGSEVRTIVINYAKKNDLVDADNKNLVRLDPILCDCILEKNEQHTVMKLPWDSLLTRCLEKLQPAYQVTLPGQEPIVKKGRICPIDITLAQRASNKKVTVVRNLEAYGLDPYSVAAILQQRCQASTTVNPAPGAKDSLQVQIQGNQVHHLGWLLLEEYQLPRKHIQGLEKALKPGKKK
# UniProt Q92538, sequence (Q92538 whole entry, looked up): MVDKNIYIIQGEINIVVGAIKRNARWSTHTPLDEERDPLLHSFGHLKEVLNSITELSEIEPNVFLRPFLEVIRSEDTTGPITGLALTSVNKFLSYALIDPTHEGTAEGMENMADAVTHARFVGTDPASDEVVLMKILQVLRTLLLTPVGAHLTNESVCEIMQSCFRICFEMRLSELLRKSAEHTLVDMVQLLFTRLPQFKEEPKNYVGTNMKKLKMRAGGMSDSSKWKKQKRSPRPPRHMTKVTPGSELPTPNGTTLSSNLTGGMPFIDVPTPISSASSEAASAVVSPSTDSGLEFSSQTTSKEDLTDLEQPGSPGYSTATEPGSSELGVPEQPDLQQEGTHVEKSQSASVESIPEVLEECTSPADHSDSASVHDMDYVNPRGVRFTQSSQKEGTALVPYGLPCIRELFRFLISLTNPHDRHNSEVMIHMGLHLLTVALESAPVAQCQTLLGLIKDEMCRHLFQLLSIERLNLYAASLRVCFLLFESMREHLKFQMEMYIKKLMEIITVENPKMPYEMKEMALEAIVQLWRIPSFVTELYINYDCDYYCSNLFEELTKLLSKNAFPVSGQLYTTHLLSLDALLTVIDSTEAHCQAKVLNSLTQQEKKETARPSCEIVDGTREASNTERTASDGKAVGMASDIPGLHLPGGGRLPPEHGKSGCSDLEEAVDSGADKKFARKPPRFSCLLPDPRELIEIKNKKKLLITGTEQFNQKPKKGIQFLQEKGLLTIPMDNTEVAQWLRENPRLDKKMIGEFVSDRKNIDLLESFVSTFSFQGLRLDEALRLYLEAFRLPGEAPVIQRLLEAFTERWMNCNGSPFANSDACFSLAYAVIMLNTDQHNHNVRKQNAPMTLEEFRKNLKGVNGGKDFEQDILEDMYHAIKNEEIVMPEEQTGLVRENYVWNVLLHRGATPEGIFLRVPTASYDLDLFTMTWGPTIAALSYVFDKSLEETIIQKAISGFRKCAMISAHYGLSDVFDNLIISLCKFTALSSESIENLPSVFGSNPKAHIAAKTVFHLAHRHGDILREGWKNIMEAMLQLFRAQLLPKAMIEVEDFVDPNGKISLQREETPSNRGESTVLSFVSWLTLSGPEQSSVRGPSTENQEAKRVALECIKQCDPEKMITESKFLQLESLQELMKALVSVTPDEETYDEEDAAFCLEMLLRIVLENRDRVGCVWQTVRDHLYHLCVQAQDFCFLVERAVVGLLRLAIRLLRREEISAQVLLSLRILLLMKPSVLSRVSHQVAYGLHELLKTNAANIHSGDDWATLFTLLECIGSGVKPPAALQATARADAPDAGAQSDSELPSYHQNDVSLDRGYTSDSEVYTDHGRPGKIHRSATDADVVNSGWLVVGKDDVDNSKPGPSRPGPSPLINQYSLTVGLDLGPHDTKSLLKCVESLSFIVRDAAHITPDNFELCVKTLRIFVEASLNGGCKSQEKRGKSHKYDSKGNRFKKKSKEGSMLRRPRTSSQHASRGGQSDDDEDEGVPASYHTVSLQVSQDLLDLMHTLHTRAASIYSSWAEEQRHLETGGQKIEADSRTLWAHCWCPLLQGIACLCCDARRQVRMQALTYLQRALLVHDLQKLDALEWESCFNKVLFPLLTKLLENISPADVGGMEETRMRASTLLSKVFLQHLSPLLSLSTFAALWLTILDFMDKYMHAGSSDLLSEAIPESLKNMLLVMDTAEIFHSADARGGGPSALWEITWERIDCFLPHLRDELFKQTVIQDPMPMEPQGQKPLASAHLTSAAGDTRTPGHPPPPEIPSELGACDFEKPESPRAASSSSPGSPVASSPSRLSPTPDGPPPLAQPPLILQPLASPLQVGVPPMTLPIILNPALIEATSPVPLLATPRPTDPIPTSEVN
# UniProt O15117, sequence (O15117 whole entry, looked up): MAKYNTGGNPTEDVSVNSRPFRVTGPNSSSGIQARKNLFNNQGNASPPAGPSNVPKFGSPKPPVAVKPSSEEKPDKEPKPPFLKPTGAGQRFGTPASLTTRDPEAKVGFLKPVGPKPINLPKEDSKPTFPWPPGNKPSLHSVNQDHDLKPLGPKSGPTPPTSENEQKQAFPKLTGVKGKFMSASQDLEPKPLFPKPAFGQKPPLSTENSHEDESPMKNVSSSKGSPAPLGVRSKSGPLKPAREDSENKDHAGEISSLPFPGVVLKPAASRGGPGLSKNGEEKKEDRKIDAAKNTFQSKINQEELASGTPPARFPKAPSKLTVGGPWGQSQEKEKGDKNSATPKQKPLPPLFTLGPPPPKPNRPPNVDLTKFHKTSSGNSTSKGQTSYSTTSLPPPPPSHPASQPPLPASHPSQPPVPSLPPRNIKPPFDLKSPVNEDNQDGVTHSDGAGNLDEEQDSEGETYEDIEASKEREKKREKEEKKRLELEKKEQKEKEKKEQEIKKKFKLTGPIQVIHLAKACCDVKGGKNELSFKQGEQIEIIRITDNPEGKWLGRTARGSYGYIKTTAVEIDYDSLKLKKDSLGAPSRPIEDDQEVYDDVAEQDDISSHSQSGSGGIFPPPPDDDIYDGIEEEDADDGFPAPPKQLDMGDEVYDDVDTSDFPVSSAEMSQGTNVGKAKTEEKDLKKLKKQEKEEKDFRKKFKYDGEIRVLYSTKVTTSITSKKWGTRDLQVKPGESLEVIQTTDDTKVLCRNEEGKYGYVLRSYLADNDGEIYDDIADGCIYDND
# UniProt P22102, sequence (P22102 whole entry, looked up): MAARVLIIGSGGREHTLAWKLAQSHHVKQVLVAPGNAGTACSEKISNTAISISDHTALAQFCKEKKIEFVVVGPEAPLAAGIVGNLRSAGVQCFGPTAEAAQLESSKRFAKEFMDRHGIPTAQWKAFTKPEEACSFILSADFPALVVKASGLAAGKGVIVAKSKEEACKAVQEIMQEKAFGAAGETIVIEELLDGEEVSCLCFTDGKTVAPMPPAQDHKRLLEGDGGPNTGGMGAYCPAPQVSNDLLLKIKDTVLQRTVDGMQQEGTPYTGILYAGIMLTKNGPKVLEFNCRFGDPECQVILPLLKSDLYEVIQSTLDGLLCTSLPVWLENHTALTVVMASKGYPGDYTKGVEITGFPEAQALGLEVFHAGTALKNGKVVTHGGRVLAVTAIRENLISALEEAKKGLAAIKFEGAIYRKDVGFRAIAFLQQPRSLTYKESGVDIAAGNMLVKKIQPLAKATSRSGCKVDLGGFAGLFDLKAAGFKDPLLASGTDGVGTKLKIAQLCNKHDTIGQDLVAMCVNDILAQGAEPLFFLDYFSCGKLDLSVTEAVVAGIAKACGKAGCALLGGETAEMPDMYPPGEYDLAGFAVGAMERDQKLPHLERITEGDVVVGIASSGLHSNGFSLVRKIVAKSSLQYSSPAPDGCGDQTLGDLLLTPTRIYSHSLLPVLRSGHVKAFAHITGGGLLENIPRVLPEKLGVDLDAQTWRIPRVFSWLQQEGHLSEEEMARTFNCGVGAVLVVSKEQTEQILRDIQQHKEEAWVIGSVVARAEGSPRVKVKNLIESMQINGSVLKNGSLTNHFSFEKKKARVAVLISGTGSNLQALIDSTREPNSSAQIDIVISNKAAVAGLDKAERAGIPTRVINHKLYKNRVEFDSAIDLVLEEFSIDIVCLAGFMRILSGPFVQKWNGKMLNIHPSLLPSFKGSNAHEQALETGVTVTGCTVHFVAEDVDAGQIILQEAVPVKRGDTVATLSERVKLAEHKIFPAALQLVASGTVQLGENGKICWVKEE
# UniProt P11474, sequence (P11474 whole entry, looked up): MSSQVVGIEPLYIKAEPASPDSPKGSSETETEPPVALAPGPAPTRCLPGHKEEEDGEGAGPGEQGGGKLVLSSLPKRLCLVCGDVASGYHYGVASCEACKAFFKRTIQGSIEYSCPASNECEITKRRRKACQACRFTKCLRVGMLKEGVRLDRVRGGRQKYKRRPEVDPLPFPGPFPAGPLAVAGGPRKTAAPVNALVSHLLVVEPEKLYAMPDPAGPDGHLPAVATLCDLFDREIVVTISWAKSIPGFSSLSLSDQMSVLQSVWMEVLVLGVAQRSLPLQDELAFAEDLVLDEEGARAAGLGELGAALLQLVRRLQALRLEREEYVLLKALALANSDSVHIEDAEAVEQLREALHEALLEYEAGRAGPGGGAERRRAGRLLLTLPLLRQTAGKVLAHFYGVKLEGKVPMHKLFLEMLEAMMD
Target,log2 fold change (vemurafenib),log2 fold change [1],log2 fold change (barasertib),log2 fold change [2],log2 fold change (volasertib),log2 fold change [3],log2 fold change [4],log2 fold change [5],log2 fold change (saracatinib),log2 fold change (sotrastaurin)
"EED, A0A5F9ZI63",-0.019,0.034,-0.029,0.005,0.015,-0.012,-0.047,0.049,0.026,0.031
GEMIN2 (UniProt O14893),0.061,-0.017,0.052,0.033,0.009,0.011,-0.052,0.029,0.025,-0.045
EP400 isoform 5 (UniProt Q96L91),-0.021,-0.007,-0.015,0.044,-0.042,-0.023,-0.007,0.011,0.01,-0.012
FADS3 (UniProt Q9Y5Q0),0.066,0.149,0,0.119,-0.103,0.023,-0.957 (active),0.343,0.152,-0.057
ERLIN1 (UniProt O75477),0.01,0.013,0.008,-0.037,-0.029,0.033,1.01,-0.059,0.041,-0.023
ERI1 (UniProt Q8IV48),0.01,0.01,0.008,-0.018,-0.023,-0.008,0.065,-0.112,-0.006,0.034
EFCAB14 (UniProt O75071),0.022,0.001,-0.01,0.039,0.008,-0.042,-0.058,0.047,0.023,0.005
EXOC2 (UniProt Q96KP1),0.018,0.109,0.041,-0.028,-0.043,0.031,0.017,-0.094,0.034,0.049
ERBIN isoform 8 (UniProt Q96RT1),0.038,0.015,-0.004,0.068,-0.013,0.338 (active),-0.028,0.1,-0.001,0.032
ESRRA (UniProt P11474),0.058,0.005,0.041,0.03,-0.075,-0.039,0.569 (active),-0.283,-0.055,0.053
GBF1 (UniProt Q92538),0.023,0.04,0.087,-0.004,-0.05,0.006,-0.011,-0.046,-0.011,0.019
FDX2 (UniProt Q6P4F2),0.022,-0.011,0.166,0.069,0.038,-0.047,-0.264,-0.003,-0.122,-0.027
EAPP (UniProt Q56P03),0.246,0.038,-0.048,0.06,0.02,0.009,-0.085,-0.092,0.034,-0.008
DSN1 (UniProt Q9H410),0,0.043,0.007,0.034,0.001,0.001,-0.017,0.01,0.034,0.003
FASTKD5 (UniProt Q7L8L6),-0.003,0.008,-0.047,0.073,-0.065,0.028,0.082,-0.245,0.043,-0.026
EIF2D (UniProt P41214),0.041,0.024,0.017,-0.074,-0.052,0.001,-0.02,-0.071,-0.002,0.026
FYB1 isoform 3 (UniProt O15117),-0.056,-0.011,-0.003,0.043,-0.026,-0.018,0.072,-0.101,0.007,0.008

Target,log2 fold change (vemurafenib),log2 fold change [1],log2 fold change (barasertib),log2 fold change [2],log2 fold change (volasertib),log2 fold change [3],log2 fold change [4],log2 fold change [5],log2 fold change (saracatinib),log2 fold change (sotrastaurin)
ENO1 isoform 2 (UniProt P06733),0.02,-0.005,-0.09,0.073,0.004,-0.021,-0.263,0.269 (active),0.01,0.01
"FADS1, A0A0A0MR51",-0.041,0.145,-0.018,0.02,-0.187,-0.062,-0.021,-0.078,-0.026,-0.037
DTWD1 (UniProt Q8N5C7),0.028,0.018,-0.005,0.024,-0.036,0.016,-0.026,-0.032,-0.033,0.019
GART (UniProt P22102),0.007,0.001,0.028,-0.066,-0.054,0.038,0.124,-0.013,0.011,-0.023
FPGT (UniProt O14772),-0.008,0.011,0.048,-0.064,-0.018,0.008,0.415 (active),-0.054,0.017,-0.001
EVI5L isoform 2 (UniProt Q96CN4),,,,,,,0.057,-0.183,,
EWSR1 (UniProt H7BY36),-0.035,,-0.055,0.095,,-0.046,-0.056,-0.043,0.024,-0.02
FOXL2 (UniProt P58012),,0.026,0.051,0.01,0.046,0.174,,,-0.038,
FAT1 (UniProt Q14517),,0.022,,0.32,0.025,-0.344,0.001,-0.036,,-0.333
GBA2 (UniProt Q9HCG7),,0.12,-0.01,0.099,-0.21,0,-0.076,0.025,0.033,0.001
FOXJ2 (UniProt Q9P0K8),,,-0.049,-0.149,,0.1,-0.062,-0.071,-0.101,
GIPC3 (UniProt Q8TF64),,-0.119,0.055,-0.15,-0.041,-0.045,-0.01,0.144,0.029,0.006
DST isoform 3 (UniProt Q03001),,,0.041,0.052,,,1.48 (active),-0.213,,
ESRRB isoform 1 (UniProt O95718),,,-0.004,,,-0.118,0.242,-0.127,,
EPB41 isoform 4 (UniProt P11171),,0.014,,,0.134,-0.079,-0.073,-0.065,,-0.02
FAM76B (UniProt Q5HYJ3),0.048,-0.005,,0.04,0.005,-0.008,0.025,0.007,-0.003,0.027
